Source: PubChem BioAssay
WT yeast gro inh: growth inhibition of WT strain, primary screen, mitochondrial fusion inhibitor project, WT and mutant strains, chemical genetic. mitochondrial fusion phenotypic screen. inhibition, % at 10 µM. 190,000 compounds, 2.1% hits. AID 1362, 2008; in the data active means inhibition above about 58%; tested in S. cerevisiae
Lmaj promast: Leishmania major promastigote growth inhibition, primary screen; Leishmania major promastigotes, resazurin fluorescence viability; inhibition, % at 10 µM; 200,000 compounds, 9% hits; in the data active means inhibition above about 50%;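 further: promastigotes grown with compound for 44 hours at 28 °C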
CHOP inh: inhibitors of CHOP promoter induction, primary screen, cell-based, unfolded protein response, luciferase reporter | CHO-K1 CHOP-promoter luciferase, tunicamycin-induced, 15-18 h | inhibition, % at 10 µM | 220,000 compounds, 3.8% hits | AID 2732, 2010;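 active means compounds that reduced the stress-induced luciferase reporter signal by more than about 70% of percent inhibition, limit read from the data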;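 further: 0% = tunicamycin plus vehicle and 100% = wells without tunicamycin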
RAM network inh: inhibitors of the yeast RAM network, primary screen, dse1pr::URA3 reporter, 5-FOA selection; AID 868, 2007; S. cerevisiae dse1pr::URA3 reporter, 5-FOA growth OD615, 2 d; analog-sensitive cbk1-as2 kinase mutant strain; 190,000 compounds, 1.8% hits; inhibition, % at 50 µM;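 active means inhibition above a set limit, 3 SD over mean compound inhibition, cut at about 8.4% in these data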;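 further: 0% = DMSO-only wells with no growth and 100% = 10 µM 1-NA-PP1 full growth; inhibition rescues growth on 5-FOA so higher OD means more RAM inhibition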
Starred values were filed as active, the others as inactive; / = no result given. Hits are enriched below; roughly 13% of the tested compounds scored in any of these assays.

SMILES	WT yeast gro inh	Lmaj promast	CHOP inh	RAM network inh
COc1ccc2nc(NC(C)=O)sc2c1	-5	-5	-15	1
CCOC(=O)c1ccccc1Cc1nc2ccccc2c(=O)[nH]1	-11	-2	2	6
O=C(O)Cn1cc(/C=C/[N+](=O)[O-])c2ccccc21	-12	-3	-16	0
Cc1ccc(Cn2cc(C(=O)c3ccc(F)cc3)c(=O)c3cc4c(cc32)OCCO4)cc1	10	39	4	10*
Cc1ccccc1Nc1c(-c2ccncc2)nc2ccc(Cl)cn12	23	75*	-34	1
COc1cc(Br)cc(C2C3=C(CCCC3=O)N(c3ccc(F)cc3)C3=C2C(=O)CCC3)c1O	47	58*	32	2
O=C(Nc1ccc(N2CCCC2)c(Cl)c1)c1cccnc1	14	68*	1	1
COc1ccccc1CNC(=O)C1CCN(Cc2nc(-c3cccc(Cl)c3)oc2C)CC1	11	11	50	1
Cc1ccc2nc(-c3ccc(NC(=S)NC(=O)CC(C)C)cc3)sc2c1	8	0	96*	4
N#Cc1c(NCCCO)nc(NCc2ccccc2)c2c1CCN(Cc1ccccc1)C2	55	59*	88*	-2
O=C(c1cnn2c(C(F)(F)F)cc(-c3cccs3)nc12)N1CCN(C(c2ccccc2)c2ccccc2)CC1	3	97*	6	3
Cn1c(=O)oc2cc(S(=O)(=O)N3CCCc4ccccc43)ccc21	1	8	/	0
Fc1ccc(C2c3[nH]c4ccccc4c3CCN2Cc2cccn2-c2ncccn2)cc1 (centres undefined)	23	67*	17	0
O=C(OCn1ncc(Cl)c(Cl)c1=O)c1ccccc1Cl	14	101*	107*	-1
CCN(CC)C(=O)C(=O)N/N=C/c1ccc(F)cc1	-1	-3	8	0
CC(NC(=O)c1ccccc1)c1ccc(Br)cc1 (centres undefined)	-16	55*	0	2
Brc1ccc(OCCOCCN2CCOCC2)cc1	10	90*	-4	1
CCn1c2ccccc2c2cc(/C=N/NC(=O)c3cccc(C)c3)ccc21	73*	2	9	4
S=C(NCC1CCCO1)NC12CC3CC(CC(C3)C1)C2 (centres undefined)	68*	62*	-13	3
OCCNCCCOc1ccc(Cl)cc1Br	4	87*	-10	-1
CCCNC(=O)COC(=O)c1ccccc1OCC(=O)Nc1ccc(Br)cc1	-10	-3	80*	2
CCOC(=O)C1=C(C)N=C2SCCC(=O)N2[C@@H]1/C=C/c1ccccc1	7	-1	21	1
CN(c1ccccc1)S(=O)(=O)c1ccc(C(=O)Nc2nnc(C3=COCCO3)o2)cc1	3	-4	-3	1
Cc1cccc(C)c1OCC(=O)N=Nc1c(O)[nH]c2ccc(Br)cc12	51	14	-10	2
COc1ccc(NC(=O)c2cncc(Br)c2)cc1S(=O)(=O)N1CCCCC1	16	73*	5	0
SMILES	WT yeast gro inh	Lmaj promast	CHOP inh	RAM network inh
COc1ccc(OCC(O)Cn2c(=N)n(CCN3CCOCC3)c3ccccc32)cc1 (centres undefined)	3	-5	-5	0
Cc1cccc(NC(=S)NC2CC3CCCC(C2)N3Cc2cccs2)c1C (centres undefined)	7	85*	-2	2
CCOc1ccc(/C=C2/C(=N)N3OC(C)=CC3=NC2=O)cc1OC	-5	-1	2	1
Cc1ccccc1OCC(O)CN1CCN(c2ccc(Cl)cc2)CC1 (centres undefined)	/	/	82*	/
COc1ccc(CNc2cc(NCCCO)c([N+](=O)[O-])c3nonc23)cc1	6	67*	1	0
CC(=O)c1ccc(NC(=O)C(C)OC(=O)COc2ccc(C#N)cc2)cc1 (centres undefined)	0	-8	-6	0
COc1cc(NC(=O)c2cccs2)c(OC)cc1NC(=O)c1ccco1	5	-3	0	2
Cn1c(=O)cc(OCCCC(=O)NCc2ccccn2)c2ccccc21	7	-4	-74	0
Cc1c(NC(=O)Cn2[nH]c(=O)c3ccccc3c2=O)c(=O)n(-c2ccccc2)n1C	-8	2	-2	3
COc1ccc(C2N=C(c3ccccc3)C(C)(C)N2O)cc1 (centres undefined)	11	-4	1	-2
Cc1ccccc1NC(=S)N(C)Cc1cccs1	2	-2	37	2
O=C(NC1CC(=O)c2sccc21)c1ccc(Cl)cc1Cl (centres undefined)	-2	-8	0	-1
O=C(Nc1nc2ccccc2[nH]1)C1CCCO1 (centres undefined)	0	-4	15	0
O=c1c(C(c2nnnn2C2CCCCC2)N2CCCCC2)coc2ccc(Cl)cc12 (centres undefined)	28	62*	3	2
Cc1oc(-c2cccc(Cl)c2)nc1CN1CCC(C(=O)NCc2ccco2)CC1	-11	-3	24	1
O=C(c1cccc(S(=O)(=O)N2CCc3ccccc3C2)c1)N1CCN(c2ccc(O)cc2)CC1	1	65*	21	1
O=C(O)C1CC=CCC1C(=O)Nc1cccc([N+](=O)[O-])c1 (centres undefined)	13	-1	14	9.6*
Cc1ccc(-n2nc3c(c2NC(=O)/C=C\c2ccc4c(c2)OCO4)CSC3)cc1	24	93*	26	1
COc1ccc(CNC(=O)C(NC(C)=O)C(=O)Nc2ccc(C(C)C)cc2)cc1 (centres undefined)	7	6	-6	2
Oc1ccccc1C1CC(c2cccs2)=NC(c2ccc(Cl)cc2)N1 (centres undefined)	73*	49	68	0
Cc1cc(C)n(CC(=O)N/N=C/c2ccc([N+](=O)[O-])s2)n1	23	99*	-11	-1
O=C(O)c1ccc(N2C(=O)CC(SC(=NCc3ccc4c(c3)OCO4)Nc3ccccc3)C2=O)cc1 (centres undefined)	/	/	-22	/
CC(C)CC(c1nnnn1Cc1ccccc1)N1CCN(C(=O)c2ccco2)CC1 (centres undefined)	31	65*	-1	0
c1ccc(-c2noc(CN3CCCC(OCc4ccccn4)C3)n2)cc1 (centres undefined)	6	-6	23	1
CN(C)C/C=C/C(O)(c1ccccc1)c1ccccc1	/	/	23	/
Cc1ccc(SCCC(=O)NC2CC2)cc1	-6	-4	-12	1
COc1ccc(Cn2c(C)c(C)c(C#N)c2NC(=O)Nc2cccc(Cl)c2)cc1	-3	0	81*	1
Nc1c2c(nc3ccccc13)N(C1CCCCC1)CC2	15	/	-6	0
O=C(NC(=S)NN1CCCCC1c1cccnc1)c1ccc(Cl)cc1Cl (centres undefined)	/	/	-7	/
